What all share (test): fluorescence anisotropy competition titration; 25 mM sodium phosphate (purification buffer pH 7.2), 225 mM NaCl, 10% v/v glycerol, 5 mM DTT, 0.2 mg/mL BSA, 22 C; low values mean tight binding
Conditions in all cases: protein: recombinant; tags: N-terminal 6xHis-lipoyl-TEV tag, cleaved; chain copies: 4; dsDNA, one strand shown
In general terms: Fluorescence polarisation rises when a labelled molecule tumbles more slowly, as on binding a larger partner.

Test [1] concerns the target T1, Dmp53 (Drosophila melanogaster, UniProt Q9N6D8 1-385).
T1 sequence: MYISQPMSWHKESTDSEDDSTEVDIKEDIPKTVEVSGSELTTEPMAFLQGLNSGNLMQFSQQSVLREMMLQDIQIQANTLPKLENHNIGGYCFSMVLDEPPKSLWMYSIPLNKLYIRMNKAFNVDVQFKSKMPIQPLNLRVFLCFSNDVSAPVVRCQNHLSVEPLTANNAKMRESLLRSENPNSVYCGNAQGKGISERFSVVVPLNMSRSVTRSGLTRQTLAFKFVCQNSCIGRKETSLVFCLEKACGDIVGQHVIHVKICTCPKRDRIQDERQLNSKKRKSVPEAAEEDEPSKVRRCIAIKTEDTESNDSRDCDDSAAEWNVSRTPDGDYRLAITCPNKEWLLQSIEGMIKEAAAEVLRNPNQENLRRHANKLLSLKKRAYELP

In test [2] the target is T2, Drp53 (Danio rerio, UniProt P79734 1-373).
T2 sequence: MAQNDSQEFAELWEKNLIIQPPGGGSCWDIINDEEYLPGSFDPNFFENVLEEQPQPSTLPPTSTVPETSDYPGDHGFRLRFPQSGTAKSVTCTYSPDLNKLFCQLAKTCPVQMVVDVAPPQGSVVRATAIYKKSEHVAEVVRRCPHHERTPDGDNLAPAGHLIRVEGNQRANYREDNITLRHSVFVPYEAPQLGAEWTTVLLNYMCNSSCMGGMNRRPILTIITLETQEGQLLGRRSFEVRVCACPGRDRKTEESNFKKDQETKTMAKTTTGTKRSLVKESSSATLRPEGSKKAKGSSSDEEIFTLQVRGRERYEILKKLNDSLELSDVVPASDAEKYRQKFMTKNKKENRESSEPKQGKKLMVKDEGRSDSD

Test [3] addresses Hsp53 (Homo sapiens, UniProt P04637 1-393).
Test [4] deals with Xlp53 (Xenopus laevis, UniProt Q7T1D0 1-362).
Sequence of Xlp53 (Q7T1D0 entry or part of it): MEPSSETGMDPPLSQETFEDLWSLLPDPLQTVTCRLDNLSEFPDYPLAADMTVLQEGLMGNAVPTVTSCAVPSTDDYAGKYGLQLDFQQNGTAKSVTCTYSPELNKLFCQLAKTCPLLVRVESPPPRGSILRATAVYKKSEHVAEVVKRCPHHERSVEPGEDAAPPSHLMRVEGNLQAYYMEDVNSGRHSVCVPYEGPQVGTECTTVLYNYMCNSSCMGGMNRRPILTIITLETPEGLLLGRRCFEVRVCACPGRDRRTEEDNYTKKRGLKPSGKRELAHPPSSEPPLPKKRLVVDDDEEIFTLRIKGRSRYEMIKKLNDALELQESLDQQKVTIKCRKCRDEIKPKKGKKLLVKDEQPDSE
In test [5] the target is T3, ΔNp63α (Homo sapiens, UniProt Q9H3D4-2 1-586).
T3 sequence: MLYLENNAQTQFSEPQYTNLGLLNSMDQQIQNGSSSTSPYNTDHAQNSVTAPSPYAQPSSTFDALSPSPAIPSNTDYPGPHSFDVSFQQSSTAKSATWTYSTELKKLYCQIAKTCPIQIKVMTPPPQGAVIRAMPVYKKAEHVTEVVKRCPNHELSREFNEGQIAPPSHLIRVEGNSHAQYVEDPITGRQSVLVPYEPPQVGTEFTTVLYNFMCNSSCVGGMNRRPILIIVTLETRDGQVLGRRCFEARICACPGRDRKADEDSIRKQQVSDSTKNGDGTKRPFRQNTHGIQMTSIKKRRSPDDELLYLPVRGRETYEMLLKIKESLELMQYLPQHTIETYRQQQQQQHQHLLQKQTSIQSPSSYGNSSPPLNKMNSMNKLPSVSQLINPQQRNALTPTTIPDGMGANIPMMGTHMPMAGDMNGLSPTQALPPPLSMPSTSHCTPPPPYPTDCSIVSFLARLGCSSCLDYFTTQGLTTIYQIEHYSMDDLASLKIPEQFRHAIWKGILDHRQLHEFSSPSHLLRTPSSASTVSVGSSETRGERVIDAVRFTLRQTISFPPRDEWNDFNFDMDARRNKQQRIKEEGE

Test [6] has as its target T4, ΔNp63β (Homo sapiens, UniProt Q9H3D4-4 1-461).
T4 sequence: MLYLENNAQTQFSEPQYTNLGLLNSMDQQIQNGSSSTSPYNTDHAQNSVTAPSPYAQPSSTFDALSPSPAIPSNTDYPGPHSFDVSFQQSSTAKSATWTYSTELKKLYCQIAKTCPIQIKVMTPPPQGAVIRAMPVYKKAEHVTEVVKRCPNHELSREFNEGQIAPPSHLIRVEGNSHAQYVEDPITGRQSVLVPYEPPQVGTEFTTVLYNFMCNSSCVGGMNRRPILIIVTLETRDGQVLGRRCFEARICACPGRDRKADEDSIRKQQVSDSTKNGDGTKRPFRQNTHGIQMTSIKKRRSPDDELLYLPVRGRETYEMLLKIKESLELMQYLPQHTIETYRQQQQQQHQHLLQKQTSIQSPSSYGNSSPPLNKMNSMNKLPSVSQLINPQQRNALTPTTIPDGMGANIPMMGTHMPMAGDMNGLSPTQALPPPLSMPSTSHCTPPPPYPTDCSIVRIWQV

Test [7] has as its target T5, ΔNp63γ (Homo sapiens, UniProt Q9H3D4-6 1-393).
T5 sequence: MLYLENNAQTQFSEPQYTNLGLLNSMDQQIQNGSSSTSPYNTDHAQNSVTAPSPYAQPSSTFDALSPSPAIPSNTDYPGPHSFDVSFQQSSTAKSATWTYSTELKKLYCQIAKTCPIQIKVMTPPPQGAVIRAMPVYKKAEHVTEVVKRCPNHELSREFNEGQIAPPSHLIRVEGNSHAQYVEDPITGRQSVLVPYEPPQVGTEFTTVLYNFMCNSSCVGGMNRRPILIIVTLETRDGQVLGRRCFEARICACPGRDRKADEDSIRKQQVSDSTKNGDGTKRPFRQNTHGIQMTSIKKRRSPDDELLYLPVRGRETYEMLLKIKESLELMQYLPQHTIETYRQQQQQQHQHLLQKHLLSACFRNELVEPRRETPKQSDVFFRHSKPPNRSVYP

Test [8] addresses T6, ΔNp73β (Homo sapiens, UniProt O15350-9 1-450).
T6 sequence: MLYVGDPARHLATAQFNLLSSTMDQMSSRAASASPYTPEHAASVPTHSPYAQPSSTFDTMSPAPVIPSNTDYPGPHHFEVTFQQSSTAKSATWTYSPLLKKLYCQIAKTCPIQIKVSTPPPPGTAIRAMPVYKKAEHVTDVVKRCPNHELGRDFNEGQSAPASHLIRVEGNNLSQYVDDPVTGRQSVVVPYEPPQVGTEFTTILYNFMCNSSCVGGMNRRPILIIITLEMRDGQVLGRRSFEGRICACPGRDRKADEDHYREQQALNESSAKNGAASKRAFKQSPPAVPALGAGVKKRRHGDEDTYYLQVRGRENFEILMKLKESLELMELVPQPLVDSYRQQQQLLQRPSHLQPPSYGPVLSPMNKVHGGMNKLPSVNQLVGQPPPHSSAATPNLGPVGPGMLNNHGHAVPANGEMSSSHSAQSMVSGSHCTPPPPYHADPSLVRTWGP

For test [9], the target named is Mmp53 (Mus musculus, UniProt P02340 1-390).
Sequence of Mmp53 (P02340 whole entry): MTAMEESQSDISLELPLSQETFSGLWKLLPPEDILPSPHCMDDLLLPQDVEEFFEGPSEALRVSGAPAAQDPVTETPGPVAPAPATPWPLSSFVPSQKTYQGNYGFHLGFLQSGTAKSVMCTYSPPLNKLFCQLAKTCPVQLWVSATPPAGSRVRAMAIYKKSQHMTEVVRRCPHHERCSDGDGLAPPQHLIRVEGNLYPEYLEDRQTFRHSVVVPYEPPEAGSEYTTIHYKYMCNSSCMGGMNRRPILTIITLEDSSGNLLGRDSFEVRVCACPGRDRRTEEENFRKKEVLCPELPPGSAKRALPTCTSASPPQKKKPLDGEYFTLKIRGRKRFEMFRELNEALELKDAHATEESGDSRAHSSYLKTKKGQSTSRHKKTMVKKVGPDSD
Test [10] deals with T7, p73CT (Homo sapiens, UniProt O15350 104-383).
T7 sequence: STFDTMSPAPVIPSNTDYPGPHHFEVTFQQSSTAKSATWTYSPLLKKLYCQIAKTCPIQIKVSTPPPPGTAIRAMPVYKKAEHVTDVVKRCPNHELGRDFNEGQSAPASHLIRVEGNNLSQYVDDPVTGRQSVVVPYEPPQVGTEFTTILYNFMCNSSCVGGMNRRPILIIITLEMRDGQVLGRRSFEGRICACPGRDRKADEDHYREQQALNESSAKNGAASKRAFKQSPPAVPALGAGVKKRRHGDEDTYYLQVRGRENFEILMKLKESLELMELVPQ

Sequence of Hsp53 (P04637 whole entry): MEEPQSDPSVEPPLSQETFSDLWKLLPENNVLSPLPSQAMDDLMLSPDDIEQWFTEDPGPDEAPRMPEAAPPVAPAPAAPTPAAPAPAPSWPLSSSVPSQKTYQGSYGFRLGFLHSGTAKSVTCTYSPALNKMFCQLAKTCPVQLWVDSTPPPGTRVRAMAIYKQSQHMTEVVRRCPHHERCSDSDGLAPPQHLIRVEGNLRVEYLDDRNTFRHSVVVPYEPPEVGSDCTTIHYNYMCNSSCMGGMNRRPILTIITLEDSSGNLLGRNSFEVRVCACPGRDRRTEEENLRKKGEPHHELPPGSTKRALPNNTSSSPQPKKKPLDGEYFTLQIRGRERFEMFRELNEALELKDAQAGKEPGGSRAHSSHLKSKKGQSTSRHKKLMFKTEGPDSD

Take CGCAGACATGTCCGGACATGTCCCGC: the binding signal amounted to 0.03 delta log10 Kd in test [1]; 0.01 delta log10 Kd in test [2]; 0.01 delta log10 Kd in test [3]; 0 delta log10 Kd in [4]; 0 delta log10 Kd in [5]; 0.03 delta log10 Kd in test [6]. The binding signal in test [7] was 0.04 delta log10 Kd; in [8], 0.01 delta log10 Kd; in test [9] it was 0.05 delta log10 Kd; in [10], 0.02 delta log10 Kd.

Regarding CGCGGACATGGCCGGACATGTCCCGC, the binding signal turned out to be 0.93 delta log10 Kd in [1]; 0.73 delta log10 Kd in [3]; 0.89 delta log10 Kd in test [4]; 0.85 delta log10 Kd in [5]; 1.06 delta log10 Kd in [6]; 1.21 delta log10 Kd in test [7]. Further, the binding signal in [8] came to 1.18 delta log10 Kd; in test [10], 1 delta log10 Kd.

As to CGCGGAAATGTCCGGACATGTCCCGC, the binding signal in test [1] turned out to be 1.31 delta log10 Kd; in [2], 1.13 delta log10 Kd; in test [3], 0.77 delta log10 Kd; in test [4] it was 0.9 delta log10 Kd; in test [5] it was 1.08 delta log10 Kd; in test [6] it was 0.93 delta log10 Kd. The binding signal was determined as 1.4 delta log10 Kd in [7], 1.49 delta log10 Kd in test [8], 0.52 delta log10 Kd in [9] and 1.35 delta log10 Kd in test [10].

In the case of CGCGGACATGCCCGGACATGTCCCGC, the binding signal in [1] stood at 0.26 delta log10 Kd; in test [3], 0.03 delta log10 Kd; in test [4], 0.03 delta log10 Kd; in test [5], 0.06 delta log10 Kd; in test [6], 0.13 delta log10 Kd; in [7] it was 0.12 delta log10 Kd. Moreover, the figures for the binding signal in test [8] and in [10] were 0.03 delta log10 Kd and 0.05 delta log10 Kd, respectively.

In the case of CGCGGACCTGTCCGGACATGTCCCGC, the binding signal came out at 0.54 delta log10 Kd in test [1]; 0.77 delta log10 Kd in test [2]; 0.45 delta log10 Kd in test [3]; 0.48 delta log10 Kd in test [4]; 0.3 delta log10 Kd in test [5]; 0.57 delta log10 Kd in test [6]. Besides, the binding signal in test [7] turned out to be 0.58 delta log10 Kd; in test [8], 0.64 delta log10 Kd; in test [9], 0.4 delta log10 Kd; in test [10], 0.56 delta log10 Kd.

Regarding CGCGGGCATGTCCGGACATGTCCCGC, the binding signal in test [1] is 0.25 delta log10 Kd; in test [2], 0 delta log10 Kd; in test [3], 0.07 delta log10 Kd; in test [4], 0.01 delta log10 Kd; in test [6], 0 delta log10 Kd; in [7], 0.06 delta log10 Kd. Also, the binding signal in test [9] came to 0.03 delta log10 Kd.

As to CGCGGACAGGTCCGGACATGTCCCGC, the binding signal in [1] turned out to be 0.35 delta log10 Kd; in [2], 0.65 delta log10 Kd; in [3], 0.36 delta log10 Kd; in [4], 0.41 delta log10 Kd; in test [5], 0.17 delta log10 Kd; in [6], 0.43 delta log10 Kd. For the same sequence, the binding signal was determined as 0.43 delta log10 Kd in [7], 0.49 delta log10 Kd in [8], 0.4 delta log10 Kd in test [9] and 0.41 delta log10 Kd in [10].

Regarding CGCGGACATGTCGGGACATGTCCCGC, the binding signal in test [1] is 0.02 delta log10 Kd; in [2], 0.19 delta log10 Kd; in test [3], 0.27 delta log10 Kd; in test [4], 0.22 delta log10 Kd; in test [5], 0.11 delta log10 Kd; in test [6], 0.11 delta log10 Kd. Besides, the binding signal in test [7] is 0.1 delta log10 Kd; in [8], 0.17 delta log10 Kd; in test [9], 0.24 delta log10 Kd; in test [10], 0.17 delta log10 Kd.
